A selection: hits, their analogues and other compounds. The true share with any hit is near 4%.
ERAP1 HTS inh: inhibitors of human ERAP1 aminopeptidase | recombinant ERAP1, Leu-AMC fluorescence, 60 min | inhibition, % at 10.7 µM | hit rate 0.15% among 340,000 | AID 652197;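 active = mean replicate inhibition of at least 30%, or all replicates individually reaching that 30% level; inactive = mean below 30% and not every replicate reaching it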
RAD52 anneal inh: RAD52 (human) annealing inhibition | recombinant RAD52 DNA annealing, FRET fluorescence | inhibition, % at 18.7 µM | hit rate 0.46% among 360,000 | AID 651710;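 active = every replicate showing at least 50% inhibition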
FGF22 binding-1: binders of recombinant human FGF22 by thermal shift. Q9HCT0. SYPRO orange fluorescence; percent of sucrose octasulfate shift, DMSO zero. activity (Tm shift, normalised), % at 9.99 µM. hit rate 1.5% among 340,000. AID 651658;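 active = mean Tm shift, scaled 0 neutral to 100 positive control, at about 1.3% or above, every replicate too, limit read from the data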
DENV2 CPE: inhibitors of DENV2 cytopathic effect; DENV2-infected cells, cytopathic effect rescue, plate reader; CPE inhibition, % at 9.99 µM; hit rate 1.7% among 350,000; AID 651640; in the data active = CPE inhibition above about 20%, passing the limit was not always enough; tested in BHK-21 cells
AF4-AF9 inh: blocks AF4 peptide binding to human AF9; AID 651704; hit rate 0.47% among 350,000; P42568; inhibition, % at 10 µM; AlphaScreen, biotin-AF4 peptide binding to FLAG-AF9;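 active = every replicate reaching a set inhibition limit, whatever the replicate mean, cut at about 25% in these data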
Target sequence (P42568 whole entry, looked up): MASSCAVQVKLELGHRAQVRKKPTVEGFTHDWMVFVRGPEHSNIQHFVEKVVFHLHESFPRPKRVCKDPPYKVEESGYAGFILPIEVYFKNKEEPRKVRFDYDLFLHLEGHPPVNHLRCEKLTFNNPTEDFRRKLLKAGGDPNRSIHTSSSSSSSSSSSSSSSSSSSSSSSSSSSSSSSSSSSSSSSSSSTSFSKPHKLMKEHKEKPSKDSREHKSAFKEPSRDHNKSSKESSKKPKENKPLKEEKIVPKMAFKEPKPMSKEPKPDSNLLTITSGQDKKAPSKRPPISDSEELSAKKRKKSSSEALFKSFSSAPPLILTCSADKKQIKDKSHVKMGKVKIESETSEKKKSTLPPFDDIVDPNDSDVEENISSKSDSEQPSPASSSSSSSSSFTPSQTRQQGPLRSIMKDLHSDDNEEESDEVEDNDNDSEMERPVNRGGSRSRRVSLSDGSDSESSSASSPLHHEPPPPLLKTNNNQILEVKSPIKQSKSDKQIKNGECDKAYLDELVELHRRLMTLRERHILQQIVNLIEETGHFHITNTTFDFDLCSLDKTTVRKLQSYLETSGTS
FGF22 binding-2: FGF22 (human) binding in thermal shift. shares compounds with FGF22 binding-1. recombinant FGF22 thermal shift, SYPRO orange fluorescence. thermal shift activity, °C (ΔTm) at 38 µM. hit rate 2% among 1,000;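 active = fitted rise in melting shift crosses a set limit at or below the top valid dose tested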
SYPRO no-protein: counter-screen for FGF22 binders: compound-only thermal shift, no protein; shares compounds with FGF22 binding-1; compound-only SYPRO orange thermal shift counter-screen; AC50, µM (titrated, usually from 38 µM); hit rate 2% among 1,000;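 active = rising signal whose fitted curve reaches the 0.54 level within the top valid dose, showing a melting point, actives reach about 13 µM in these data; inactive = the rest, including activity in the opposite direction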; also: value is where the raw curve crosses a fixed level and not half-maximal
Numbers stand for hits; - = inactive; . = not tested or not shown.

SMILES	ERAP1 HTS inh	RAD52 anneal inh	FGF22 binding-1	DENV2 CPE	AF4-AF9 inh	FGF22 binding-2	SYPRO no-protein
Nc1nnc(CC(=O)N/N=C/c2cc([N+](=O)[O-])cc(Br)c2O)s1	-	-	1.8	-	-	.	-
c1ccc(-c2cn(C[C@H]3CC[C@@H]([C@@H]4CC[C@H](Cn5cc(-c6ccccn6)nn5)O4)O3)nn2)nc1	-	-	-	-	.	.	.
CC1(C)CC(=O)C2=C(C1)Nc1ccccc1NC2c1ccccc1F (stereo not drawn)	.	-	-	-	-	.	.
NC1=NC(=O)/C(=C/c2cccc(F)c2)S1	-	-	-	-	-	.	.
CC(=O)N(C)C[C@@H]1Oc2ncc(C#Cc3ccncc3)cc2C(=O)N([C@H](C)CO)C[C@@H]1C	-	-	.	-	-	.	.
C[C@@H]1CN([C@@H](C)CO)C(=O)c2cc(Br)cnc2O[C@H]1CN(C)S(=O)(=O)c1ccc(F)cc1	-	-	-	-	-	.	.
C[C@@H]1CCCCO[C@H](CN(C)CC2CCCCC2)[C@H](C)CN([C@@H](C)CO)C(=O)c2cc(NC(=O)Nc3cccc4ccccc34)ccc2O1	-	-	-	-	-	.	.
COCCN1C(=O)CN(S(C)(=O)=O)CC1(C)C(=O)NCc1ccccc1 (stereo not drawn)	-	-	-	-	.	.	.
COc1ccc(S(=O)(=O)Nc2cc3c4c(c2)CCN4C(=O)CC3)cc1OC	-	-	11.7	-	-	-	-
CCc1nnc(NC(=O)CN2CCN(Cc3ccc(C)cc3)CC2)s1	-	-	1.7	-	-	-	-
CCNC(=O)C1(C)CCN(Cc2ccc(OC(F)(F)F)cc2)C1 (stereo not drawn)	-	-	1.4	-	-	-	-
CO[C@@H](CN(C)S(=O)(=O)c1ccc(Cl)cc1)[C@@H](C)CN([C@H](C)CO)S(=O)(=O)c1cccc(Cl)c1	-	-	1.4	-	-	-	-
O=C(N[C@@H]1CC[C@H](CC(=O)N2CCN(c3ccccc3)CC2)O[C@@H]1CO)c1ccccc1	-	-	1.9	-	-	-	-
COc1cc(/C=N/NC(=O)c2ccncc2)ccc1OCC(=O)Nc1cccc([N+](=O)[O-])c1	-	-	1.9	-	-	-	-
C[C@@H]1CN([C@@H](C)CO)C(=O)Cc2cc(N(C)C)ccc2O[C@@H]1CN(C)C(=O)Nc1ccc(C(F)(F)F)cc1	.	-	.	-	-	.	.
O=C(C[C@H]1CC[C@@H](NC(=O)Nc2cc(F)ccc2F)[C@@H](CO)O1)Nc1ccc(-c2ccccc2)cc1	-	-	1.3	-	-	-	-
CS(=O)(=O)Nc1ccc2c(c1)[C@@H]1C[C@H](CC(=O)NCCc3ccccc3)O[C@@H](CO)[C@@H]1O2	-	-	1.4	-	-	-	-
CO[C@@H]1CN(C)C(=O)c2ccc(NC(=O)c3ccno3)cc2OC[C@@H](C)NC[C@@H]1C	-	-	.	-	-	.	.
O=C(CN(Cc1ccccc1)S(=O)(=O)c1ccccc1)N/N=C/c1ccccc1C(=O)O	-	-	2.3	-	-	-	-
C[C@@H]1CCCCO[C@H](CN(C)Cc2ccc3c(c2)OCO3)[C@@H](C)CN([C@@H](C)CO)C(=O)c2cc(NS(=O)(=O)c3cccs3)ccc2O1	.	-	-	-	.	.	.
COc1cc(OC)c(C(=O)OCC(=O)NCC2CCCCC2)cc1OC	-	-	9.3	-	-	-	-
CNC[C@@H]1Oc2c(NS(=O)(=O)c3ccc(Cl)cc3)cccc2C(=O)N([C@@H](C)CO)C[C@@H]1C	-	-	-	-	-	.	.
COc1ccc(S(=O)(=O)N(C)C[C@H]2Oc3ccc(NC(=O)Nc4cccc5ccccc45)cc3CC(=O)N([C@H](C)CO)C[C@@H]2C)cc1	-	-	-	-	-	.	.
CCC(=O)N1CC(=O)N2[C@@H](CO)[C@H](c3ccc(C#Cc4cccc(OC)c4)cc3)[C@@H]2C1	-	-	.	-	-	.	.
CCOCCCNS(=O)(=O)c1ccc(NC(=O)c2ccccc2)cc1	-	-	1.8	-	-	-	-
SMILES	ERAP1 HTS inh	RAD52 anneal inh	FGF22 binding-1	DENV2 CPE	AF4-AF9 inh	FGF22 binding-2	SYPRO no-protein
CO[C@H]1CN(C)C(=O)c2ccc(NS(=O)(=O)c3ccc(Cl)cc3)cc2OC[C@@H](C)NC[C@H]1C	.	-	-	-	-	.	.
C[C@H](CO)N1C[C@H](C)[C@@H](CN(C)Cc2cncnc2)Oc2ncc(C#CC(C)(C)O)cc2C1=O	-	-	-	-	-	.	.
COc1ccc2c3c(n(C)c2c1)[C@@H](CO)N(C(=O)CN(C)C)CC31CCN(Cc2cncnc2)CC1	-	-	-	-	-	.	.
CC(=O)Nc1ccc(S(=O)(=O)Nc2ccn(Cc3ccccc3Cl)n2)cc1	-	-	2.1	-	-	-	-
COc1ccc(S(=O)(=O)Nc2ccc(NC(C)=O)cc2)cc1Cl	-	-	1.7	-	-	-	-
N#Cc1cccc(-c2ccc3c(c2)[C@@H]2[C@@H](CCN2S(=O)(=O)c2ccccc2F)[C@@H](CO)N3)c1	-	-	-	-	-	.	.
S=C(Nc1ccc(N2CCOCC2)cc1)Nc1ccc2snnc2c1	-	-	1.6	-	-	-	-
C[C@H](CO)N1C[C@H](C)[C@H](CN(C)C(=O)NC2CCCCC2)Oc2ccc(NC(=O)CCN3CCOCC3)cc2C1=O	-	-	-	-	-	.	.
O=C(CC(=O)c1ccccc1)Nc1cccc([N+](=O)[O-])c1	-	-	1.8	-	-	-	-
COc1ccc2c3c([nH]c2c1)[C@H](CO)N(Cc1ccccn1)CC31CN(C(=O)c2ccccn2)C1	.	-	-	-	-	.	.
CN1C(=O)c2cc(NC(=O)C3CC3)ccc2OC[C@@H]2O[C@@H](CC(=O)NC3CCC3)CC[C@@H]21	-	-	-	-	-	.	.
CCCN1CCN(CCCNC(=O)c2ccc3nc(N4CCC(C)CC4)sc3c2)CC1	-	-	-	-	-	.	.
O=C(NCC[C@@H]1CC[C@@H](NC(=O)Nc2cc(F)ccc2F)[C@@H](CO)O1)Nc1ccc(F)cc1	-	-	1.3	-	-	-	-
COc1cc2c(cc1OC)CC(=O)N(C)CC2	-	-	-	-	-	.	.
O=C(C[C@H]1CC[C@H]2[C@@H](COC[C@@H](O)CN2C(=O)Nc2cccc(Cl)c2)O1)NCCCN1CCOCC1	-	-	-	-	-	.	.
COC(=O)[C@]1(Cc2ccccc2)N[C@H](CN(C)S(=O)(=O)c2ccc(C)cc2)[C@@H]2C(=O)N(Cc3ccccc3)C(=O)[C@@H]21	-	-	1.4	24.2	-	-	-
CCOC(=O)CCc1c(C)c2ccc(OC3CCCCC3=O)c(C)c2oc1=O (stereo not drawn)	-	-	-	-	-	.	.
